PLCg1 inh: inhibitors of human phospholipase C gamma1 | AID 720700 | purified PLC-gamma1, fluorogenic substrate, fluorescence | P19174 | 370,000 compounds, 0.84% hits | inhibition, % at 12.2 µM; in the data active = inhibition above about 9.5%
ADAM10 inh: ADAM10 inhibition, QFRET primary screen; O14672; recombinant ADAM10, EDANS/DABCYL FRET peptide cleavage, 3 h; inhibition, % at 7 µM; 370,000 compounds, 0.62% hits;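 active = inhibition above a per-campaign cutoff equal to the mean of compounds falling between control-based bounds plus 3 SD, cut at about 20% in these data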;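 also: 0% = DMSO wells while the 100% control is not disclosed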
proKLK7 act: activators of human kallikrein-7 zymogen; AID 652039; purified proKLK7, EDANS-DABCYL substrate fluorescence; 100% is mature enzyme control, 0% vehicle; activation, % at 7 µM; 370,000 compounds, 0.9% hits;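 active = activation above the mean of all tested compounds plus 3 SD, computed per campaign excluding outliers beyond control limits, cut at about 13% in these data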
ADAM17 inh: ADAM17 inhibition, QFRET primary screen; P78536; recombinant ADAM17, EDANS/DABCYL FRET peptide cleavage; inhibition, % at 6.95 µM; 370,000 compounds, 0.83% hits; AID 720648;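 active = inhibition above the mean of compounds lying between control limits plus 3 SD, set per campaign, cut at about 8.5% in these data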;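 also: 0% = DMSO-only wells as the low control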
PLCb3 inh: inhibitors of human phospholipase C beta3; Q01970; Purified PLC-beta3, fluorogenic substrate, fluorescence; inhibition, % at 12.2 µM; 370,000 compounds, 0.18% hits; AID 720704; in the data active = inhibition above about 11%;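 also: 0% = median of compound wells on plate and 100% = full blocker control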
* = called active by the depositor. Sampled rows, rich in hits. Any-hit rate of the full collection: about 2.9%.

For CC(C)(C)c1ccc(S(=O)(=O)Nc2ccc(C(=O)N3CCCC3)cc2)cc1 the results were PLCg1 inh 6.8, ADAM10 inh 4.6, proKLK7 act 0.4, ADAM17 inh -0.1 and PLCb3 inh -7.7.
`CC(=O)c1c(C)[nH]c(C(=O)OCC(=O)Nc2cc(Cl)ccc2[N+](=O)[O-])c1C` gave PLCg1 inh 10.8*, ADAM10 inh 8.7, proKLK7 act 0.3, ADAM17 inh 6.7 and PLCb3 inh 10.4.
Screening O=C(Nc1nccs1)c1ccccc1N=Cc1ccccc1 returned PLCg1 inh inactive, ADAM10 inh inactive, proKLK7 act 41.9*, ADAM17 inh -478.5 and PLCb3 inh inactive.
For CCOC(=O)c1ccc(NS(=O)(=O)c2ccc3[nH]c(=O)[nH]c3c2)cc1 the results were PLCg1 inh 10.1*, ADAM10 inh -1.8, proKLK7 act -0.3, ADAM17 inh 1.3 and PLCb3 inh 3.4.
`Cc1ccc(S(=O)(=O)N2CCN(C(=O)COC(=O)COc3ccc(Cl)cc3)CC2)c(C)c1` gave PLCg1 inh 13.4*, ADAM10 inh -8.6, proKLK7 act -0.2, ADAM17 inh 6.5 and PLCb3 inh 3.5.
Screening COc1cc(C2C(C#N)=C(N)OC3=C2C(=O)CCC3)c([N+](=O)[O-])cc1OC (stereo not drawn) returned PLCg1 inh inactive, ADAM10 inh -149.6, proKLK7 act 25.1*, ADAM17 inh -34.8 and PLCb3 inh inactive.
Screening C=CC[n+]1c(-c2ccc(Cl)cc2Cl)csc1Nc1ccc(NC(C)=O)cc1 returned PLCg1 inh 1.5, ADAM10 inh 26.8*, proKLK7 act -0.1, ADAM17 inh 8.4 and PLCb3 inh 1.6.
Screening C=CCN(CC=C)C(=O)c1ccc2nc(Cc3ccc(OC)c(OC)c3)oc2c1 returned PLCg1 inh -4.2, ADAM10 inh 2.7, proKLK7 act 0.2, ADAM17 inh -0.1 and PLCb3 inh -8.6.
For Cc1ccc(S(=O)(=O)/N=C2\SC(CC(=O)Nc3ccc(F)cc3)C(=O)N2c2ccccc2)cc1 (stereo not drawn) the results were PLCg1 inh 6.8, ADAM10 inh 18.5, proKLK7 act 0.6, ADAM17 inh 7.4 and PLCb3 inh 10.7*.
For C=CCn1c(SCc2ccc(C(=O)Nc3nccs3)cc2)nnc1-c1ccc(C)c(Cl)c1 the results were PLCg1 inh -0.4, ADAM10 inh 7.7, proKLK7 act -0.8, ADAM17 inh 8.8* and PLCb3 inh 1.4.
Screening O=C1CC(c2ccc3c(c2)OCO3)C2=C(CCCC2=O)N1 (stereo not drawn) returned PLCg1 inh 10.3*, ADAM10 inh 7.5, proKLK7 act 0.8, ADAM17 inh 3.0 and PLCb3 inh 3.0.
`Cc1cccn2c(=O)c3cc(C(=O)N4c5ccccc5CC4C)n(C)c3nc12` (stereo not drawn) gave PLCg1 inh -11.3, ADAM10 inh -22.0, proKLK7 act -0.8, ADAM17 inh -9.2 and PLCb3 inh -19.2.
`Cc1nnsc1C(=O)N1CCCC(Nc2ccc(F)c(F)c2)C1` (stereo not drawn) gave PLCg1 inh -1.7, ADAM10 inh -6.0, proKLK7 act 0.2, ADAM17 inh -2.3 and PLCb3 inh -20.4.
For O=C1OC(Nc2cc(Br)cc3cccnc23)c2ccccc21 (stereo not drawn) the results were PLCg1 inh 10.8*, ADAM10 inh -11.2, proKLK7 act 0.8, ADAM17 inh -1.0 and PLCb3 inh -23.7.
Screening O=C(CCCSc1nc(-c2ccco2)cc(C(F)(F)F)n1)Nc1ccc2c(c1)OCO2 returned PLCg1 inh -1.3, ADAM10 inh 25.6*, proKLK7 act 0.4, ADAM17 inh 5.0 and PLCb3 inh -3.9.
For CCCCn1nnnc1C(c1ccccc1)N1CCN(c2ccccn2)CC1 (stereo not drawn) the results were PLCg1 inh -1.1, ADAM10 inh -7.9, proKLK7 act 0.0, ADAM17 inh -5.1 and PLCb3 inh 1.7.
Screening Cc1ccc(C(C(=O)NC2CCCC2)N(Cc2ccccc2)C(=O)c2csnn2)o1 (stereo not drawn) returned PLCg1 inh 5.9, ADAM10 inh 0.4, proKLK7 act 1.4, ADAM17 inh 1.7 and PLCb3 inh 1.2.
Screening COc1ccc(C(C(=O)N(C)C2CCCC2)N(Cc2ccc(F)cc2)C(=O)c2cc(C)[nH]n2)cc1OC (stereo not drawn) returned PLCg1 inh 5.1, ADAM10 inh 3.4, proKLK7 act 0.5, ADAM17 inh 3.2 and PLCb3 inh 2.2.
